# Most compounds without a hit are left out; they make up all but 9.4% or so of the library.
# IMPase cell inh: qHTS Assay for Identifying the Cell-Membrane Permeable IMPase Inhibitors; AID 901, 2007; inhibition (IP1 accumulation), % at 46.1 µM; 120,000 tested, under 10 active; CHO-M1 cells, IP1 accumulation, HTRF TR-FRET ratio; Inositol monophosphatase 1 (Rattus norvegicus), P97697; active = well fitted curve in the direction sought with a large enough effect in the signal ratio, not every such curve was filed as active; inconclusive = small, poorly fitted or top-dose-only effect, or a change in a side signal; inactive = no such curve, though single readings can be large or run the other way; the % refers to the signal ratio;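 also: cells stimulated with carbachol in lithium chloride buffer; plate controls were DMSO basal wells for no effect and reference inhibitor wells for full effect; higher means more IMPase inhibition seen as more IP1 and lower FRET ratio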
#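 Measured: the HTRF emission ratio (665/620 nm) plus the 620 nm donor channel, each fitted to the Hill equation to give AC50. Cells were CHO-M1 given compounds up to 46 uM and a 30 min carbachol stimulation at 37C.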
# ALDH1A1 block: qHTS Assay for Inhibitors of Aldehyde Dehydrogenase 1 (ALDH1A1); Aldehyde dehydrogenase 1A1 (Homo sapiens), P00352; Purified ALDH1A1, NADH fluorescence, propionaldehyde substrate; Potency, µM (top dose mostly 75.3 µM), for inactives: at the highest dose activity, negative = inhibition, actives largely listed as inhibitors; hit rate 7.3% among 220,000; active = well fitted inhibition curve with a large enough effect, not every such curve was filed as active; inconclusive = small, poorly fitted or top-dose-only effect, or another doubt; inactive = no such curve, though single readings can be large or run the other way;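 also: potency is read from the fitted curve at half-maximal effect; plate controls were no enzyme wells and a reference inhibitor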
# Target sequence (P00352 whole entry, looked up): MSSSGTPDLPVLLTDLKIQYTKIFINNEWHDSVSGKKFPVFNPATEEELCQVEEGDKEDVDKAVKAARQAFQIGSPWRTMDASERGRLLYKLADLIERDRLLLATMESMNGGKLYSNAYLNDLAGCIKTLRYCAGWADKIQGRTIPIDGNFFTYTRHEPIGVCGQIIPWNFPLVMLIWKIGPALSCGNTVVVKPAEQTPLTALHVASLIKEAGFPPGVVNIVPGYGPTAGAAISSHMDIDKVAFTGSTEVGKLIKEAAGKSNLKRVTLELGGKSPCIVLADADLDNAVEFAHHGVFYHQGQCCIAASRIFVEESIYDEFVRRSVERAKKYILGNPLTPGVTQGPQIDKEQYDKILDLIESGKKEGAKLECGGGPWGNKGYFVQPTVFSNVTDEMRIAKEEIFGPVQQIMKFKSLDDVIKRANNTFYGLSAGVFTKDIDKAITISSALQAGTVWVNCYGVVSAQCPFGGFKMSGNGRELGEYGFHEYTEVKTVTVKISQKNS
# HttQ103 aggreg: qHTS Multiplex Assay to Identify Dual Action Probes in a Cell Model of Huntington: Aggregate Formation (GFP); hit rate 1.1% among 220,000; PC12 HttQ103-GFP aggregates, Acumen cytometry, 40 h; Potency, µM (series often up to 46.1 µM), inactives show at the top dose activity change, negative = inhibition, usual class: inhibitors; also: potency is read from the fitted curve at half-maximal effect; % is scaled to controls: 0 for no effect and ±100 for the full control effect; nearly all actives have a fitted effect of over 60% in size
#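 Read-out: GFP aggregate count by laser scanning cytometer (488 nm excitation, 500-530 nm emission, 1–25 µm objects >6 SD above background). Cells: PC12, inducible HTTex1-Q103-GFP, 100 nM tebufenozide; compounds titrated.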
# HTT cytoprotect: qHTS Multiplex Assay to Identify Dual Action Probes in a Cell Model of Huntington: Cytoprotection (ATP). PC12 HTT-Q103 induced, cytoprotection, ATP luminescence, 40 h. Potency, µM (highest dose often 56.4 µM), for inactives: cytoprotection (ATP increase), hits mostly activators. hit rate 0.14% among 230,000. AID 1471, 2008; also: potency is read from the fitted curve at half-maximal effect; % of control where 0% means no effect; nearly all actives have a fitted effect of over 45% in size
#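 PC12 cells with ecdysone-inducible HTT exon 1 Q103-GFP, induced with 100 nM tebufenozide and co-treated with library compounds in a dose series (1536-well, 1500 cells/well). Cytoprotection read as ATP content by ATPlite luminescence.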
# HPGD block: qHTS Assay for Inhibitors of HPGD (15-Hydroxyprostaglandin Dehydrogenase). 15-hydroxyprostaglandin dehydrogenase [NAD(+)] (Homo sapiens), P15428. purified HPGD, NADH fluorescence kinetic, PGE2 substrate. Potency, µM, without a hit: top-dose activity change, negative = inhibition, usual class: inhibitors. hit rate 4.3% among 150,000. AID 894, 2007; active = well fitted inhibition curve with a large enough effect, not every such curve was filed as active; inconclusive = small, poorly fitted or top-dose-only effect, or another doubt; inactive = no such curve, though single readings can be large or run the other way; also: potency is read from the fitted curve at half-maximal effect; % is scaled to controls: 0 for no effect and ±100 for the full control effect
#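 NADH formation kinetics: reaction with 30 uM PGE2 and 1 mM NAD+ (final), 20 nM enzyme, Tris-HCl pH 8 with Tween 20, after 15 min compound preincubation at room temperature. Fluorescence change, last versus first of five reads.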
# IMPase Li inh: qHTS Assay for Identifying the Cell-Membrane Permeable IMPase Inhibitors: Potentiation with Lithium. CHO-M1 cells, IP1 TR-FRET (IP-One), carbachol + lithium. Potency, µM (series often up to 59.4 µM), for the others: at the top dose activity, negative = IMPase inhibition, hits mostly inhibitors. hit rate 0.35% among 210,000. AID 1457, 2008;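 also: IP1 builds up when IMPase is blocked and the TR-FRET signal falls; potency is read from the fitted curve at half-maximal effect; plate controls were basal vehicle for no effect and high inhibitor control for full effect; nearly all actives have a fitted effect of over 50% in size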
#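 IP1 accumulation measured by competitive TR-FRET in lysed CHO-M1 cells after 30 min compound exposure at 37C, with a small lithium addition to potentiate weak responses. Hill-equation AC50 from ratio and donor-channel data.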
# Starred values were filed as active, the others as inactive; ? = inconclusive; nt = no result given; [ ] = dose if it differs, or a comment. Unless noted, calls follow the shape of the dose curve; as a rule, active = well fitted curve in the direction sought with a large enough effect; inconclusive = small, poorly fitted or top-dose-only effect, or another doubt; inactive = no such curve, though single readings can be large; an effect the other way counts as inactive or inconclusive.
SMILES,IMPase cell inh,ALDH1A1 block,HttQ103 aggreg,HTT cytoprotect,HPGD block,IMPase Li inh
CC(=O)c1ccc(Oc2cc(-c3ccccc3)nc(-c3ccccc3)n2)cc1,nt,0%,-10%,19%[10 µM],-11%,2%
COc1ccc(CNc2nc(-c3cccc(NS(C)(=O)=O)c3)nc3ccccc23)c(OC)c1,nt,-6%,nt,-214%,nt,6%
O=C(CN(Cc1ccc2c(c1)OCO2)C(=O)CNS(=O)(=O)c1ccccc1)NCc1ccco1,-2,4.5µM*,-7%,5%[1.9 µM],-9%,3%[38.3 µM]
CCCCCCCCCCCCCCCC[n+]1ccc(/C=N/O)cc1,nt,-6%,8.9µM*,-36%[10 µM],-2%,19%
CCc1ccc(C2CC(=O)c3c([nH]c(C(=O)OC4CCC(C)CC4)c3C)C2)cc1 (configuration not stated),1,nt,nt,nt,nt,nt
Brc1cccc(-c2cnn3c(-c4ccccc4)cc(-c4ccccc4)nc23)c1,-8,nt,nt,nt,nt,nt
COc1ccc(Oc2nc3c(c(=O)n(C)c(=O)n3C)n2Cc2cccc(OC)c2)cc1,1,10%,-8%,-6%,-7%,18%[38.3 µM]
N=C1/C(=C\c2ccc(-c3cccc(Cl)c3)o2)C(=O)N=C2SC=C(c3ccccc3)N12,-4,?,12%,-9%[10 µM],14µM*,3%
COc1ccc(S(=O)(=O)Nc2ccccc2SC)cc1C,4,?,?,-1%[10 µM],-7%,11µM*
COC(=O)C1=C(C(=O)OC)[C@@H]2N(Cc3ccccc3)c3ccccc3[C@@]23C[C@@H](C(=O)OC)N(C(=O)NCc2ccccc2)C3=C1,nt,4%,nt,8%,-4%,12%
Cc1cc(C)c(C#N)c(Cl)n1,nt,4%,3%,2%[10 µM],-4%,2%
O=C(NC1CC1)c1ccc2c(c1)ncn2C1CCCC1,3,?,-4%,-8%,14µM*,-2%[38.3 µM]
COc1ccc(-n2[nH]c3c4c(ncc3c2=O)CCCCC4)cc1,nt,6%,nt,-47%,-3%,4%
CCCCCCCCCCn1c2c(c(=N)c3c1CCC3)CCC2,25,-3%,1µM*,-108%,-3%,19%[38.3 µM]
Nc1nnc(SCC(=O)Nc2cccc(F)c2)s1,-13,nt,nt,nt,nt,nt
O=[N+]([O-])c1ccccc1S(=O)(=O)NCC1CCC(CNCC2CCc3ccccc3C2)CC1 (configuration not stated),nt,-7%,nt,-55%,-12%,29%
CCn1nnc(NC(=O)c2sc3ccccc3c2Cl)n1,1,3.2µM*,-3%,1%[10 µM],-17%,-24%
CNC(=O)CSc1nc2nc(C)cc(C)n2n1,-1,-16%,5%[9.22 µM],4%,-18%,-11%[38.3 µM]
O=C(Nc1ccc2ncccc2c1)c1ccccc1Cl,nt,2%,19%[9.22 µM],13%[10 µM],nt,-5%
COc1ccc(S(=O)(=O)N(Cc2cccs2)C2CCCC2)cc1,13,8.9µM*,?,6%[0.074 µM],-12%,38%[38.3 µM]
O=C(Cc1ccccc1)n1nc(-c2ccco2)nc1SCc1ccccc1,5,?,1%,-45%,4.5µM*,45%[38.3 µM]
CC1(C)[C@H]2CC[C@]1(C)[C@@H](OC(=O)C[N+]1(C)CCOCC1)C2,nt,4%,-4%[9.22 µM],6%[10 µM],nt,nt
COc1ccc(-c2nnc3ccc(SCC(=O)NCC4CCCO4)nn23)cc1 (configuration not stated),1[1.84 µM],-7%,-18%,9%[10 µM],-4%,32%[38.3 µM]
CCN(CC)c1ccc(NC(=O)Nc2ccccc2C(F)(F)F)cc1,3,4µM*,12%,-24%,-8%,1%[38.3 µM]
O=C(Nc1ccc(Br)cc1)c1cccc(S(=O)(=O)N2CCc3ccccc32)c1,1,nt,nt,nt,nt,nt
O=c1cc(CSc2nnc(-c3cccs3)n2Cc2ccccc2)nc2sc3ccccc3n12,1,7.9µM*,?,27%[10 µM],-6%,6%[38.3 µM]
COc1ccc2c(=O)c(OC)c(-c3ccccc3)oc2c1,nt,?,nt,nt,?,4%
COc1ccc(C(=O)NC(=S)NNC(=O)c2cnccn2)cc1OC,0,28µM*,?,15%[10 µM],-19%,10%
COc1cccc(OC)c1C(=O)N1CCN(Cc2ccncc2)CC1,-9[1.84 µM],14µM*,-13%,8%[10 µM],-3%,10%[38.3 µM]

# Assay outcomes (PubChem BioAssay)
